Test results as given in PubChem BioAssay (NCATS).
Inconclusive results are not listed. Activity calls are given as the source filed them. The call rests on the fitted dose curve; in most records, active means well fitted curve in the direction sought with a large enough effect; inconclusive means small, poorly fitted or top-dose-only effect, or another doubt; inactive means no such curve, though single readings can be large; an effect the other way counts as inactive or inconclusive.

Columns and labels:
C33A = assay: Primary qHTS to identify gynecologic anti-cancer compounds using libraries of approved drugs and bioactive compounds (AID 1345084); conditions: Gynecologic cancer cell panel viability, ATPlite luminescence, 48 h; series mostly up to 57.5 µM; further: on the % scale 0 is the no-effect control and ±100 the full control effect; nearly all actives have a fitted effect of over 55% in size
Procedure, shortened: (§1)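 ATP-based viability (ATPlite), 1,000 cells/well, 16 h pre-incubation, 48 h compound at 37 C, 5% CO2, 15 min RT before read.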

CAOV3 = assay: as above; conditions: Gynecologic cancer cell panel viability, ATPlite luminescence, 48 h; series mostly up to 57.5 µM
Procedure, shortened: as §1

CASKI = assay: as above; conditions: Gynecologic cancer cell panel viability, ATPlite luminescence, 48 h; series mostly up to 57.5 µM
Procedure, shortened: as §1

Es-2 = assay: as above; conditions: Gynecologic cancer cell panel viability, ATPlite luminescence, 48 h; series mostly up to 57.5 µM
Procedure, shortened: as §1

HeLa = assay: as above; conditions: Gynecologic cancer cell panel viability, ATPlite luminescence, 48 h; series mostly up to 57.5 µM
Procedure, shortened: as §1

Hek293T = assay: as above; conditions: Gynecologic cancer cell panel viability, ATPlite luminescence, 48 h, control line for the selectivity index; series mostly up to 57.5 µM
Procedure, shortened: as §1

JEG-3 = assay: as above; conditions: Gynecologic cancer cell panel viability, ATPlite luminescence, 48 h; series mostly up to 57.5 µM
Procedure, shortened: as §1

OV90 = assay: as above; conditions: Gynecologic cancer cell panel viability, ATPlite luminescence, 48 h; series mostly up to 57.5 µM
Procedure, shortened: as §1

UISO = assay: qHTS assay to identify novel small-molecules to repurpose for Merkel cell carcinoma treatment (AID 1296009); conditions: MCC and control cell lines, CellTiter-Glo viability, 72 h; further: potency means the concentration at half of the fitted maximal effect; nearly all actives have a fitted effect of over 60% in size
Procedure, shortened: (§2)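 Luminescence from CellTiter-Glo, read 10 min after addition at room temperature, reported viability following a 72 hr, 37 degree celsius treatment with NPC or MIPE compounds in titration; values normalized to plate controls.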

WaGa = assay: as above; conditions: MCC and control cell lines, CellTiter-Glo viability, 72 h
Procedure, shortened: as §2

CC(N)Cc1c[nH]c2ccccc12 (stereo not drawn)
inactive: Potency (C33A) | Potency (CAOV3) | Potency (CASKI) | Potency (Es-2) | Potency (HeLa) | Potency (Hek293T) | Potency (JEG-3) | Potency (OV90)

Cc1c(Cl)cccc1S(=O)(=O)Nc1nc(CC(=O)N2CCN(C)CC2)cs1
inactive: Potency (C33A) | Potency (CAOV3) | Potency (CASKI) | Potency (Es-2) | Potency (HeLa) | Potency (Hek293T) | Potency (JEG-3) | Potency (OV90)

CCCCCOc1cc2c(cc1-c1cc(/C=C/C(=O)O)ccc1O)C(C)(C)CCC2(C)C
inactive: Potency (C33A) | Potency (CAOV3) | Potency (CASKI) | Potency (Es-2) | Potency (HeLa) | Potency (Hek293T) | Potency (JEG-3) | Potency (OV90)

CC(C)C1(OO)C=C2C(=O)CC3C(C)(C(=O)O)CCCC3(C)C2CC1 (stereo not drawn)
inactive: Potency (C33A) | Potency (CAOV3) | Potency (CASKI) | Potency (Es-2) | Potency (HeLa) | Potency (Hek293T) | Potency (JEG-3) | Potency (OV90)

CC(CCc1ccc(O)cc1)O[C@@H]1O[C@H](CO[C@H]2OC[C@](O)(CO)[C@H]2O)[C@@H](O)[C@H](O)[C@H]1O (stereo partly drawn)
inactive: Potency (C33A) | Potency (CAOV3) | Potency (CASKI) | Potency (Es-2) | Potency (HeLa) | Potency (Hek293T) | Potency (JEG-3) | Potency (OV90)

C[CH2][Hg][S]c1ccccc1C(=O)O
active: Potency (UISO) 2.99 µM | Potency (WaGa) 2.66 µM

COC(=O)C12C(=O)C(C)(O)C(=O)C1(C)C(C)=CC1C34CCC(OC3=O)C(C)(CO)C4CCC12C (stereo not drawn)
inactive: Potency (C33A) | Potency (CAOV3) | Potency (CASKI) | Potency (Es-2) | Potency (HeLa) | Potency (Hek293T) | Potency (JEG-3) | Potency (OV90)

COC(=O)C1(C)CCC(O)C2(C)c3cc(O)c(C(C)C)cc3C(O)C(OC(C)=O)C12 (stereo not drawn)
inactive: Potency (C33A) | Potency (CAOV3) | Potency (CASKI) | Potency (Es-2) | Potency (HeLa) | Potency (Hek293T) | Potency (JEG-3) | Potency (OV90)

CC1=C2C[C@H]3[C@@H](CC=C4C[C@@H](O)CC[C@@]43C)[C@@H]2CC[C@]12O[C@@H]1C[C@H](C)CN[C@H]1[C@H]2C
inactive: Potency (C33A) | Potency (CAOV3) | Potency (CASKI) | Potency (Es-2) | Potency (HeLa) | Potency (Hek293T) | Potency (JEG-3) | Potency (OV90)

N#C[C@@H](O[C@@H]1O[C@H](CO[C@@H]2O[C@H](CO)[C@@H](O)[C@H](O)[C@H]2O)[C@@H](O)[C@H](O)[C@H]1O)c1ccccc1
inactive: Potency (C33A) | Potency (CAOV3) | Potency (CASKI) | Potency (Es-2) | Potency (HeLa) | Potency (Hek293T) | Potency (JEG-3) | Potency (OV90)

C=C(C)[C@H]1O[C@H]2CC[C@@]3(C)[C@@](O)(CC[C@H]4[C@@H]5OC(C)(C)[C@H]6C[C@@H]7C(=C)Cc8c(Cl)cc9[nH]c(c5c9c8[C@@]76O)[C@@]43C)[C@]23O[C@@H]3[C@H]1O
inactive: Potency (C33A) | Potency (CAOV3) | Potency (CASKI) | Potency (Es-2) | Potency (HeLa) | Potency (Hek293T) | Potency (JEG-3) | Potency (OV90)

CN(C)CCc1c[nH]c2ccc(CN3CCN(C)S3(=O)=O)cc12
inactive: Potency (C33A) | Potency (CAOV3) | Potency (CASKI) | Potency (Es-2) | Potency (HeLa) | Potency (Hek293T) | Potency (JEG-3) | Potency (OV90)

COC1CC(OC2CCC3(C)C(=CCC4C3CCC3(C)C(C(C)OC5OC(COC6OC(CO)C(O)C(O)C6O)C(O)C(O)C5O)CCC43O)C2)OC(C)C1OC1OC(C)C(O)C(OC)C1O (stereo not drawn)
inactive: activity change, negative = cytotoxicity (C33A) 6.28% [at 11.6 µM] | activity change, negative = cytotoxicity (CAOV3) 3.88% [at 11.6 µM] | activity change, negative = cytotoxicity (CASKI) 4.6% [at 11.6 µM] | activity change, negative = cytotoxicity (Es-2) -3.02% [at 11.6 µM] | activity change, negative = cytotoxicity (HeLa) -1.19% [at 11.6 µM] | activity change, negative = cytotoxicity (Hek293T) 5.95% [at 11.6 µM] | activity change, negative = cytotoxicity (JEG-3) -7.91% [at 11.6 µM] | activity change, negative = cytotoxicity (OV90) 0.938% [at 11.6 µM]

O=C(N1CCOCC1)N1CCN(c2ccc(Cl)cc2)CC1
inactive: Potency (C33A) | Potency (CAOV3) | Potency (CASKI) | Potency (Es-2) | Potency (HeLa) | Potency (Hek293T) | Potency (JEG-3) | Potency (OV90)

C[C@H]1C(=O)O[C@H]2[C@H](O)[C@]34C5OC(=O)[C@]3(O[C@@H]3OC(=O)[C@H](O)C34[C@H](C(C)(C)C)[C@H]5O)C12O (stereo partly drawn)
inactive: Potency (C33A) | Potency (CAOV3) | Potency (CASKI) | Potency (Es-2) | Potency (HeLa) | Potency (Hek293T) | Potency (JEG-3) | Potency (OV90)

Cc1cc(C(=O)CN2CCCC2)c(C)n1-c1ccc(F)cc1
inactive: Potency (C33A) | Potency (CAOV3) | Potency (CASKI) | Potency (Es-2) | Potency (HeLa) | Potency (Hek293T) | Potency (JEG-3) | Potency (OV90)

C[C@@H]1C(=O)O[C@H]2[C@H](O)[C@@]34[C@@H]5OC(=O)[C@@]3(O[C@@H]3OC(=O)[C@@H](O)[C@@]34[C@H](C(C)(C)C)[C@H]5O)[C@@]12O
inactive: Potency (C33A) | Potency (CAOV3) | Potency (CASKI) | Potency (Es-2) | Potency (HeLa) | Potency (Hek293T) | Potency (JEG-3) | Potency (OV90)

C=C[C@H]1[C@H](O[C@@H]2O[C@H](CO)[C@@H](O)[C@H](O)[C@H]2O)OC=C2C(=O)OCC[C@H]21
inactive: Potency (C33A) | Potency (CAOV3) | Potency (CASKI) | Potency (Es-2) | Potency (HeLa) | Potency (Hek293T) | Potency (JEG-3) | Potency (OV90)
